SENP8 block-1 – human SENP8 protease inhibitors, primary screen, biochemical, fluorescence, Nedd8 protein substrate, uHTS; inhibition, % at 20 µM; 360,000 tested, 0.64% active; AID 602440, 2012; recombinant SENP8; in the data active means inhibition mostly above about 40%, no sharp cut-off; inactive means mostly below about 27%
Target sequence (Q96LD8 whole entry, looked up): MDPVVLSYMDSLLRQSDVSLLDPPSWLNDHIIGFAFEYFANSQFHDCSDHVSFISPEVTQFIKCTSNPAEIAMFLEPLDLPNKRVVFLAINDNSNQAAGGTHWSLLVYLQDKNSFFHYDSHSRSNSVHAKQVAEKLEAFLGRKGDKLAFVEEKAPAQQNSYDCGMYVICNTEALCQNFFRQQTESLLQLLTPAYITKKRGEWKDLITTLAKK
C8 TRAIL sens – viability loss with TRAIL in NB7+C8 cells, primary screen, TRAIL sensitizer project, cell-based, ATPlite luminescence. inhibition (viability loss, TRAIL sensitization), % at 10 µM. 360,000 tested, 1% active. AID 624354, 2012;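 active means compounds causing at least 50% loss of cell viability in the single-dose screen, relative to plate controls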
SENP6 block – SENP6 protease inhibitors, primary screen, biochemical, luminescence, uHTS. AID 2599, 2010. 330,000 tested, 1.8% active. inhibition, % at 10 µM. Sentrin-specific protease 6 (Homo sapiens), Q9GZR1. Recombinant SENP6 catalytic domain, aminoluciferin luminescence;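 active means inhibition above about 50% at the single tested dose, limit read from the data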;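 further: plate controls were DMSO wells with enzyme for no effect and DMSO wells lacking enzyme for full effect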
SENP8 block-2 – SENP8 protease inhibitors, primary screen, biochemical, luminescence. Sentrin-specific protease 8 (Homo sapiens), Q96LD8. purified SENP8, Z-RLRGG-aminoluciferin cleavage. inhibition, % at 10 µM. 330,000 tested, 1.2% active. AID 2540, 2010; in the data active means inhibition above about 50%
SENP7 inh – SENP7 protease inhibitors, primary screen, biochemical, luminescence, uHTS. Sentrin-specific protease 7 (Homo sapiens), Q9BQF6. recombinant SENP7, Z-RLRGG-aminoluciferin luminescence, 40 min. inhibition, % at 5 µM. 330,000 tested, 1.5% active;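 active means inhibition above about 50% at the single test dose, limit read from the data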;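 further: plate controls were DMSO with enzyme for no effect and no enzyme buffer wells for full effect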
PPC-1+TRAIL kill – compounds killing PPC-1 cancer cells with TRAIL present, primary screen, TRAIL potentiator project, ATPLite luminescence, uHTS; cell killing (% activity), % at 4 µM or 5 µM; PPC-1 cells + TRAIL, ATPLite viability luminescence; 220,000 tested, 0.41% active;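 active means cell killing above 50% in the first pass at 4 µM, then a duplicate retest at 5 µM averaging 50% or more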;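 further: plate controls were cells with TRAIL plus DMSO for no effect and medium-only wells lacking cells for full effect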
An asterisk follows results filed as active; / = no result given. A selection: hits, their analogues and other compounds. The true share with any hit is near 3%.

SMILES | SENP8 block-1 | C8 TRAIL sens | SENP6 block | SENP8 block-2 | SENP7 inh | PPC-1+TRAIL kill
O=c1c2ccccc2sc2c(CO)ccc(NCCN3CCCCC3)c12 | 41* | 5 | / | / | / | /
Cn1cc(S(=O)(=O)CC(=O)N2CCCc3ccccc32)c2ccccc21 | 13 | 65* | 2 | -1 | 2 | 37
CCOC(=O)c1c(C)[nH]c(C)c1S(=O)(=O)N1CCN(c2ccc([N+](=O)[O-])cc2)CC1 | 2 | -7 | 12 | -8 | -2 | /
COC(=O)c1sc(NC(=S)NC(=O)c2ccccc2)nc1C | 18 | 49 | 37 | 8 | 12 | -2
N/C(=N\OC(=O)c1cccc2ccccc12)c1ccc(Br)cc1 | -67 | 2 | -21 | -9 | 6 | 34
NC(=O)c1ccc(NC(=O)c2ccc(COc3ccc(F)cc3)o2)cc1 | -43 | -1 | -2 | 10 | 6 | /
C/C(=N\NC(=O)COc1ccccc1)c1ccc(O)cc1 | 0 | -5 | -13 | -7 | -9 | 0
COc1ccccc1C=C1CCc2ccccc2C1=O | 0 | 77* | / | / | / | /
O=C(Nc1cccc(Cl)c1)Nc1cccc(C(=O)O)c1 | 26 | 23 | 96* | 87* | 93* | 14
C[C@H](NC(=O)c1[nH]cnc1C(=O)Nc1ccc(CNC(=O)OC(C)(C)C)cc1)C(=O)OCc1ccccc1 | 3 | 75* | -2 | 5 | -7 | -13
O=C(c1cccc(NC2=NC3CS(=O)(=O)CC3S2)c1)N1CCN(c2ncccn2)CC1 (stereo not given) | -20 | -9 | -6 | -5 | 10 | /
O=C(NCCc1ccc(Cl)cc1)C1CCC(CNc2c(N3CCCCC3)c(=O)c2=O)CC1 (stereo not given) | 7 | 51* | -12 | -8 | -7 | -1
Fc1cccc(CSc2ccc3nnc(-c4cccnc4)n3n2)c1 | -190 | 0 | 10 | -1 | 0 | 12
O=C(CSc1nc(C(F)(F)F)cc(=O)[nH]1)N1CCCC1 | 5 | 10 | -9 | 8 | 11 | /
CN(C(=O)COn1nnc2ccc(Cl)cc21)C1CCS(=O)(=O)C1 (stereo not given) | -1 | 4 | -4 | -9 | -5 | /
COCCNC(=O)/C(C#N)=C/c1cc(C)n(-c2ccc(C)cc2)c1C | -195 | 62* | 32 | 24 | 4 | 48
O=C1C=C(N2CCN(c3ccccn3)CC2)C(=O)c2c(O)ccc(O)c21 | 76* | 50* | / | / | / | /
O=C1c2ccccc2S(=O)(=O)c2cc(N3CCN(c4ccccc4)CC3)ccc21 | / | / | -6 | 0 | 4 | /
COc1ccc(OC)c(C2CC(=O)N3CN(c4ccc(C)c(Cl)c4)CSC3=C2C#N)c1 (stereo not given) | 6 | 10 | 4 | 8 | 11 | -10
COc1ccc(/C=N/NC(=O)c2ccc(N(C)S(=O)(=O)c3ccccc3)cc2)cc1OC | -282 | -3 | -4 | 7 | 7 | 8
N#Cc1ccsc1NC(=O)CN(Cc1ccccc1)Cc1ccccc1 | 22 | -2 | -12 | -3 | 3 | 4
O=C(Nc1ccc(F)cc1F)c1ccc(-n2cccn2)nc1 | 27 | -22 | -42 | -8 | -3 | 4
Clc1ccc(OCc2nc(-c3ccncc3)no2)c(Br)c1 | 5 | 22 | 34 | 22 | 15 | 23
O=C(OCc1cc(=O)oc2cc(O)ccc12)c1cc(S(=O)(=O)N2CCOCC2)ccc1F | -413 | 68* | -5 | -1 | -3 | /
CC(C)(C)C(=O)[C@@H]1[C@@H]2C(=O)N(c3ccc4c(c3)OCCO4)C(=O)[C@@H]2C2c3ccccc3C=CN21 (stereo not given in full) | 60* | -19 | 24 | 14 | 10 | -7
SMILES | SENP8 block-1 | C8 TRAIL sens | SENP6 block | SENP8 block-2 | SENP7 inh | PPC-1+TRAIL kill
Cc1ccc(OCCSc2nc3ccccc3n2CCC(=O)O)c(C(C)C)c1 | 13 | -4 | / | / | / | /
O=C(CSc1nnc(NC(=O)c2ccccc2)s1)NC1CCCC1 | 8 | 57* | 16 | 0 | 21 | /
CCOC(=O)c1sc(N=NC2=C(O)CCCC2=O)c(C(=O)OCC)c1C | 53* | -8 | 3 | 0 | 3 | 25
CCCS(=O)(=O)NC(=O)C1(C)CCN(C(=O)c2ccc3ccccc3c2)C1 (stereo not given) | 21 | -11 | / | / | / | /
C#CCOc1c(Br)cc(/C=C2/C(=O)ON=C2C)cc1OC | 6 | 3 | -10 | 4 | 5 | /
O=C(CCSc1ccc(Cl)cc1)N1CCOCC1 | 26 | -6 | -1 | 0 | 0 | 7
